Here are results for 95 compounds from PubChem BioAssay AID372 (MTDP, 2006).

Structures are written as SMILES. Among all 100,000 compounds or so, about 770 (0.77%) were called active. The sample holds actives, similar compounds and a random draw of the others, so the mix is not that of the screen. No stated cut-off is given here; in the data, active means inhibition above about 50%; inactive means the rest.

This experiment has as its target Gag-Pol polyprotein (Human immunodeficiency virus type 1 group M subtype B (isolate HXB2)) (UniProt P04585). Description: RNase H inhibition, HIV 1 Gag Pol polyprotein, FRET biochemical assay, screening (AID 372). The conditions noted are these: HIV-1 RT RNase H, FRET RNA/DNA substrate fluorescence; at 10 µM; stronger effect = higher value.
As usually defined, the inhibition is the share of the control response that was lost under treatment. Regarding `COc1cccc(OCCCCOc2ncnc3ccccc23)c1`, the inhibition was 10% (inactive).

For `CC(=O)C1C(=O)C=C(c2cccs2)CC1c1ccccc1` (stereo not given), the inhibition is 0% (inactive).

Consider `CCOC(=O)c1ccccc1NC(=O)COc1ccc(Cl)cc1C`, for which the inhibition was 50% (active).

With `CC(NC(=O)CN1C(=O)c2ccccc2C1=O)c1ccccc1` (stereo not given), the inhibition is 3% (inactive).

For `O=C(Nc1cccc(Cl)c1)Nc1cc(Cl)ccc1Cl`, the inhibition was 0% (inactive).

As to `CCC(C)c1ccc(NC(=O)Cc2ccccc2OC)cc1` (stereo not given), the inhibition is 52% (active).

With `CCOc1cc(/C=C2\SC(=S)N(C)C2=O)ccc1O`, the inhibition was 22% (inactive).

In the case of `Cc1cc(C)c2oc(-c3cccc(NC(=O)c4ccc(Cl)cc4)c3)nc2c1`, the inhibition is 53% (active).

`O=[N+]([O-])c1ccc(-c2ccc(/C=N/n3cnnc3)o2)c(Br)c1`: the inhibition was 12% (inactive).

In the case of `O=C1C2C3C=CC(CC3)C2C(=O)N1/N=C/c1ccc(I)o1` (stereo not given), the inhibition was 3% (inactive).

In the case of `Cc1cc(C)cc(NS(=O)(=O)c2ccc3ccccc3c2)c1`, the inhibition was 14% (inactive).

Consider `Cc1cc(C)cc(OCC(=O)Nc2cc(-c3nc4cc(C)cc(C)c4o3)ccc2C)c1`, for which the inhibition was 14% (inactive).

Consider `O=C(Nc1ccc(Cl)cc1Cl)c1ccccc1Cl`, for which the inhibition is 3% (inactive).

Consider `CCC(=O)N(Cc1ccco1)C1CC(=O)N(c2ccccc2)C1=O` (stereo not given), for which the inhibition is 0% (inactive).

Regarding `COc1ccc(-c2ccccc2)cc1NCc1c2ccccc2cc2ccccc12`, the inhibition is 2% (inactive).

`Cc1cc(C=O)c(C)n1-c1ccc(Cl)cc1`: the inhibition was 10% (inactive).

On to `C[n+]1cccc(C(=O)NCCOC(=O)c2ccc(F)cc2)c1`, for which the inhibition is 0% (inactive).

For the compound `CCCCNCCOc1ccccc1OCC`, the inhibition was 12% (inactive).

As to `Cc1cc(C)c2oc(-c3ccc(C)c(NC(=O)COc4ccccc4C)c3)nc2c1`, the inhibition is 55% (active).

As to `N#C/C(=C\c1cccc([N+](=O)[O-])c1)c1nc(-c2cccc([N+](=O)[O-])c2)cs1`, the inhibition was 6% (inactive).

Take `Cc1cc(C)cc(OC(=O)Cn2c(=O)sc3cccc(Cl)c32)c1`: the inhibition is 11% (inactive).

Turning to `Cc1ccc(/C=C2\SC(=S)N(CCC(=O)Nc3cc(Cl)ccc3O)C2=O)cc1`, the inhibition is 10% (inactive).

Regarding `COc1ccc(C(C)=O)cc1CSc1cc(C)c2ccccc2n1`, the inhibition is 46% (inactive).

As for `Fc1ccc(CN2CCc3c([nH]c4ccccc34)C2)cc1`, the inhibition was 0% (inactive).

Turning to `O=C(Cc1ccc(Cl)cc1)Nc1ccc2oc(-c3cccc(Br)c3)nc2c1`, the inhibition was 49% (inactive).

Regarding `Oc1ccc(Nc2nc(-c3ccc(Br)cc3)cs2)cc1`, the inhibition is 21% (inactive).

As to `O=C1NC(=S)N(c2ccc(Cl)cc2)C(=O)/C1=C/c1cccn1-c1ccccc1`, the inhibition was 4% (inactive).

Regarding `CC(=O)Nc1ccc(NC(=S)NC(=O)c2cccc(Br)c2)cc1`, the inhibition was 0% (inactive).

In the case of `CCOc1ccc(C(=O)Nc2ccc(CC)cc2)cc1[N+](=O)[O-]`, the inhibition is 9% (inactive).

For `CCC(C)OC(=O)C1=C(C)NC2=C(C(=O)CC(c3ccc(Cl)cc3)C2)C1c1ccc(OC(C)=O)cc1` (stereo not given), the inhibition is 11% (inactive).

In the case of `CN(c1ccc(C(=O)N2CCN(c3ccccc3)CC2)cc1)S(=O)(=O)c1ccccc1`, the inhibition is 6% (inactive).

For the compound `O=C1NC(=O)N(c2ccccc2)C(=O)/C1=C\c1cccn1-c1ccc([N+](=O)[O-])cc1`, the inhibition is 22% (inactive).

As for `CN(C(=O)c1ccc(Cl)cc1Cl)c1ccccc1`, the inhibition is 1% (inactive).

For `Oc1c(Br)cc(Cl)cc1/C=C/c1ccc2cccc(O)c2n1`, the inhibition was 15% (inactive).

As for `Cc1ccc(N2NC(=O)/C(=C/c3ccc(O)c([N+](=O)[O-])c3)C2=O)cc1`, the inhibition was 8% (inactive).

For the compound `CC(C)(C)c1cc(C(c2ccccc2O)N2CCOCC2)cc(C(C)(C)C)c1O` (stereo not given), the inhibition is 22% (inactive).

`COC(=O)c1sccc1NS(=O)(=O)c1ccc(OC)cc1`: the inhibition is 0% (inactive).

For the compound `COc1ccccc1C(=O)NC(=S)Nc1cc([N+](=O)[O-])ccc1Cl`, the inhibition is 6% (inactive).

`COc1ccc2c(c1)CC/C(=C\c1ccc([N+](=O)[O-])cc1)C2=O`: the inhibition was 4% (inactive).

`Cc1ccc(/C=C2\SC(=Nc3ccc(F)cc3)NC2=O)o1`: the inhibition is 26% (inactive).

As for `CCN1CCN(CC(O)COc2ccc(C(C)(C)C)cc2)CC1` (stereo not given), the inhibition was 0% (inactive).

`Cc1cc2ncn(S(=O)(=O)c3ccc(Cl)c([N+](=O)[O-])c3)c2cc1C`: the inhibition was 23% (inactive).

Turning to `Cc1cc([N+](=O)[O-])ccc1NC(=O)c1ccccc1`, the inhibition was 11% (inactive).

`CCC(=S)/C=C1\Sc2ccc(OC)cc2N1CCCS(=O)(=O)O`: the inhibition is 11% (inactive).

As to `COc1ccc(CCNC(=O)COc2ccc(Br)cc2)cc1OC`, the inhibition was 1% (inactive).

Turning to `CC(C)Cc1nnc(NC(=O)c2ccccc2I)s1`, the inhibition is 0% (inactive).

Regarding `CCCC(=O)Nc1cc(-c2nc3cc(Cl)ccc3o2)ccc1C`, the inhibition is 12% (inactive).

As for `COc1ccc(/C=C2\SC(=O)N(c3c(C)n(C)n(-c4ccccc4)c3=O)C2=O)cc1`, the inhibition was 0% (inactive).

In the case of `Cc1cc(C)cc(OCC(=O)Nc2cccc(-c3nc4ccccc4s3)c2)c1`, the inhibition was 53% (active).

Consider `COc1ccccc1CC(=O)Nc1nccs1`, for which the inhibition was 14% (inactive).

As to `O=C(COc1ccccc1Br)Nc1ccc(Cl)c(Cl)c1`, the inhibition was 20% (inactive).

For the compound `O=C1NC(=O)/C(=C\c2ccc(-c3ccc(C(=O)O)cc3)o2)S1`, the inhibition was 6% (inactive).

Consider `Cc1ccc2nc(-c3ccc(C)c(NC(=O)c4ccc5ccccc5c4)c3)oc2c1`, for which the inhibition is 19% (inactive).

Consider `O=C(/C=C/c1cc(Br)cs1)Nc1ccccc1`, for which the inhibition was 11% (inactive).

In the case of `COc1ccc(OC)c(C2NC(=S)NC(C)=C2C(=O)OCCOc2ccccc2)c1` (stereo not given), the inhibition was 50% (active).

Take `Cc1ccc(N=C2NC(=O)/C(=C/c3ccc(-c4cc([N+](=O)[O-])ccc4Cl)o3)S2)cc1Cl`: the inhibition was 25% (inactive).

For the compound `O=C(N/N=C/c1cc([N+](=O)[O-])ccc1Cl)c1cc2ccccc2o1`, the inhibition is 35% (inactive).

`Cc1ccc(-c2n[nH]c(=S)n2N=Cc2ccc(Cl)c(Cl)c2)cc1`: the inhibition was 18% (inactive).

On to `Cc1ccc(NCCCC(=O)N/N=C/c2cccs2)cc1`, for which the inhibition is 12% (inactive).

With `CC(CO)(CO)N=Cc1c(O)n(-c2ccccc2)c(=S)[nH]c1=O`, the inhibition is 0% (inactive).

For the compound `Cc1ccc(S(=O)(=O)Oc2ccc(/C=C3\SC(=S)NC3=O)cc2)cc1[N+](=O)[O-]`, the inhibition was 57% (active).

Turning to `Cc1ccc(NC(=O)C(=O)N/N=C/c2cccc(Cl)c2)cc1`, the inhibition is 1% (inactive).

For the compound `Cc1ccc(S(=O)(=O)/N=C2\C=CC(=O)C(Br)=C2)cc1`, the inhibition is 20% (inactive).

As for `O=c1oc2ccccc2cc1-c1csc(-c2ccc(O)cc2)n1`, the inhibition was 43% (inactive).

For `Cc1cc(C)c(NC(=O)COc2ccccc2[N+](=O)[O-])c(C)c1`, the inhibition was 5% (inactive).

For the compound `CCOc1ccc(NC(=S)NC(=O)c2ccc(F)cc2)c([N+](=O)[O-])c1`, the inhibition was 7% (inactive).

Regarding `Cc1ccc([N+](=O)[O-])cc1-c1[nH]c(-c2ccc(C#N)cc2)nc1-c1ccccc1`, the inhibition is 57% (active).

On to `O=S(=O)(Nc1cccc(Br)c1)c1ccc2ccccc2c1`, for which the inhibition is 50% (active).

For the compound `CCc1c(C#N)c(N)nc(SCC(=O)c2ccc(C)cc2)c1C#N`, the inhibition is 13% (inactive).

In the case of `Cc1ccc(-n2c(/C=C/c3c(C)n(C)c4ccccc34)nc3ccccc3c2=O)cc1`, the inhibition is 0% (inactive).

On to `O=C(N/N=C/c1ccc(OC2CSC2)cc1)c1ccccc1`, for which the inhibition was 6% (inactive).

Take `CCCC1=C(C(=O)OCC)C(c2cccs2)C(C#N)=C(N)O1` (stereo not given): the inhibition was 56% (active).

As to `CC1=CC(=O)C=C/C1=N\S(=O)(=O)c1ccc(C)cc1`, the inhibition was 32% (inactive).

`C=CCn1c(CSc2nc3ccccc3s2)nnc1SC/C=C/c1ccccc1`: the inhibition is 59% (active).

Consider `Cc1nc2ccccc2n1C(=O)c1ccc([N+](=O)[O-])cc1`, for which the inhibition is 0% (inactive).

Turning to `CCOP(=O)(CN1CCN(CP(=O)(OCC)OCC)CC1)OCC`, the inhibition is 2% (inactive).

On to `O=[N+]([O-])c1ccc(N/N=C/c2cc(Br)c(O)c(Br)c2)cc1`, for which the inhibition was 24% (inactive).

For the compound `Oc1[nH]c2ccc(Br)cc2c1N=Nc1ccccn1`, the inhibition was 2% (inactive).

For the compound `COc1ccc(/C=C2\SC(=S)N(CCC(=O)Nc3cc(Cl)ccc3O)C2=O)cc1`, the inhibition is 53% (active).

In the case of `Cc1ccccc1OCCOc1ccc(/C=c2\sc3nc4ccccc4n3c2=O)cc1`, the inhibition is 5% (inactive).

For `COc1ccc(-c2csc(N3N=C(c4ccc(Cl)cc4)CC3c3ccc(OC)c(OC)c3)n2)cc1F` (stereo not given), the inhibition was 3% (inactive).

Regarding `COc1ccc(S(=O)(=O)N(CCc2ccccc2)CC(=O)NC2CCCCC2)cc1`, the inhibition was 4% (inactive).

Consider `Cn1c(O)c(C(=NCc2ccccc2)c2ccccc2)c(=O)n(C)c1=O`, for which the inhibition was 8% (inactive).

In the case of `C[n+]1ccc(C(=O)N/N=C/c2ccc(Cl)cc2Cl)cc1`, the inhibition is 0% (inactive).

As for `O=C(O)C1Nc2c(cccc2[N+](=O)[O-])C2C=CCC12` (stereo not given), the inhibition was 17% (inactive).

On to `O=C(COc1ccc(Cl)cc1)Oc1ccc2c(c1)oc(=O)c1ccccc12`, for which the inhibition was 54% (active).

As for `C=CCN1C(=O)C(Cc2ccc(F)cc2)S/C1=N\N=C\c1ccco1` (stereo not given), the inhibition was 3% (inactive).

For the compound `CCOCCOC(=O)C1=C(C)N(CC)C(=O)NC1c1ccc([N+](=O)[O-])cc1` (stereo not given), the inhibition is 0% (inactive).

As for `O=C1NC(=O)N(Cc2ccccc2)C(=O)/C1=C/c1ccc(-c2ccc([N+](=O)[O-])cc2)o1`, the inhibition is 63% (active).

In the case of `Cc1ccc(NC(=S)NC(=O)c2ccccc2F)cc1C`, the inhibition was 15% (inactive).

For the compound `CCCOc1cc(C)cc2oc(=O)c(Cc3ccccc3)c(C)c12`, the inhibition was 56% (active).

In the case of `Nc1ccc(S(=O)(=O)O)c2cccc(S(=O)(=O)O)c12`, the inhibition was 6% (inactive).

Turning to `CCN(CC)C(=O)C1CN(S(=O)(=O)c2ccccc2)CCN1S(=O)(=O)c1ccccc1` (stereo not given), the inhibition was 54% (active).

In the case of `Cc1cc(/C=C2\NC(=O)NC2=O)c(C)n1-c1cccc([N+](=O)[O-])c1`, the inhibition was 29% (inactive).

Turning to `COc1ccc(N2C(=O)/C(=C\c3c(OC)cc(OC)cc3OC)C(=O)NC2=S)cc1`, the inhibition is 1% (inactive).
